Out of some 320,000 compounds screened, about 2,100 (0.66%) were called active. Not shown: some 53% with an inconclusive outcome. This is one part of a sample in which actives are shown more often than they occur. Calls follow the shape of the dose curve; as a rule, active = well fitted inhibition curve with a large enough effect in the signal ratio, with a control signal flat (not every such curve was filed as active); inconclusive = small, poorly fitted or top-dose-only effect, or effect the other way, or a change in a side signal; inactive = flat fitted curve, though single readings scatter; the % refers to the signal ratio.
Potency is read from the fitted curve at half-maximal effect.

This assay in a line: qHTS Assay for Lipid Storage Modulators in Drosophila S3 Cells.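 As to cell number change: cells counted by Cell Tracker Red CMTPX staining in the red channel.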 As to lipid storage change, negative = inhibition: % is scaled to controls: 0 for no effect and ±100 for the full control effect. To be noted: BODIPY lipid droplet fluorescence, 18-24 h, cells fed with added oleic acid; cell number change: measured here: cell count max response; series mostly up to 46.1 µM; lipid storage change, negative = inhibition: at the top concentration. In a few lines:
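Laser-scanning cytometry quantifies lipid droplet accumulation (500–530 nm total intensity; droplet/cell object ratio) in oleic acid-fed (400 uM added) Drosophila S3 cells treated with a concentration series. 20 uM Triacsin C defined 100% inhibition.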
Take `COc1ccc(NC(=O)CN2CCCN(S(=O)(=O)c3ccc(F)cc3)CC2)c(OC)c1`: the “lipid storage change, negative = inhibition” value was 0.193% (inactive) and the cell number change was 0.557%.
With `CC1Cc2cc(S(=O)(=O)NCc3ccccc3)ccc2N1C(=O)C1CC1` (stereo not drawn), the call was inactive and the cell number change is -26.2%.
The like results for `CCOC(=O)C1=C(CN2CCN(C(=O)c3ccco3)CC2)NC(=O)NC1c1ccc(F)cc1` (stereo not drawn) were, in that order, “inactive” and -24.3%.
For the compound `FC(F)(F)c1nnc(-c2ccccc2)nc1N1CCOCC1`, the compound was called inactive.
As to `COc1ccccc1NC(=O)c1ccc2nsnc2c1`, the Potency was 3.66 µM (active) and the cell number change came to 21.1%.
Regarding `CCCNC(=O)C(Cc1ccccc1)NS(=O)(=O)c1ccc2c(c1)CCC(=O)N2` (stereo not drawn), the “lipid storage change, negative = inhibition” value was 8.28% (inactive).
For `CN(Cc1ccccc1)C(=O)COc1ccc(N(C)S(=O)(=O)c2ccc(F)cc2)cc1`, the “lipid storage change, negative = inhibition” value was -2.56% (inactive) and the cell number change came out at -1.11%.
Consider `COC(=O)c1c(NC(=O)CN2C(=O)NC3(CCCCC3C)C2=O)sc2c1CCC2` (stereo not drawn), for which the Potency was 1.84 µM (active) and the cell number change was 2.22%.
For `COc1ccc(OC)c(NC(=O)COC(=O)CN(C)S(=O)(=O)c2ccc(C)cc2)c1`, the “lipid storage change, negative = inhibition” value is 23.2% (inactive) and the cell number change worked out at 1.08%.
On to `CC(C)Nc1nc2n(c(=O)n1)CCN2C(C)C`, for which the Potency was 4.11 µM (active) and the cell number change was 0.328%.
With `C/C(CC(O)c1ccc2ccccc2n1)=N/O` (stereo not drawn), the Potency is 10.3 µM (active) and the cell number change was 3.68%.
For `COc1ccc(N(C)S(=O)(=O)c2cccc(C(=O)NCC(c3ccco3)N3CCCC3)c2)cc1` (stereo not drawn), the “lipid storage change, negative = inhibition” value was 13.3% (inactive) and the cell number change came out at 8.75%.
Take `CC(C)(C)c1ccc(NC(=O)Nc2ccc3ccccc3n2)cc1`: the “lipid storage change, negative = inhibition” value was 1.36% (inactive) and the cell number change was determined as 14.5%.
`O=C1[C@@H]2[C@H](C(=O)N1n1cnnc1)[C@H]1C=C[C@@H]2C1`: the “lipid storage change, negative = inhibition” value is 6.88% (inactive) and the cell number change was 1.74%.
As to `COc1ccc(C(=O)NCCCCCC(=O)O)cc1OC`, the Potency was 9.2 µM (active) and the cell number change was -16%.
Turning to `O=C(CSc1ccc(F)cc1)N1CCOCC1`, the “lipid storage change, negative = inhibition” value was -1.33% (inactive) and the cell number change came to 7.13%.
For the compound `COc1ccc(S(=O)(=O)NC(C)C(=O)Nc2ccccc2F)cc1` (stereo not drawn), the “lipid storage change, negative = inhibition” value was 11.5% (inactive) and the cell number change was 4.07%.
As for `COC(=O)c1sccc1N/N=C/c1cccc(Oc2ccccc2)c1`, the “lipid storage change, negative = inhibition” value was 10.2% (inactive) and the cell number change was -12.1%.
Regarding `Cc1nn(-c2ccccc2)c2[nH]c(=O)c(CNc3ccc(N4CCOCC4)cc3)cc12`, the “lipid storage change, negative = inhibition” value is 21.5% (inactive) and the cell number change came out at -0.634%.
`CN(CCc1ccccn1)Cc1ccc(Cl)cc1`: the “lipid storage change, negative = inhibition” value was -4.59% (inactive) and the cell number change is 7.49%.
For `CCOC(=O)N1CCN(S(=O)(=O)N2CCCC(C(=O)NCCc3ccc(OCC)c(OCC)c3)C2)CC1` (stereo not drawn), the Potency was 4.61 µM (active).
Regarding `CC(=O)Nc1ccc(SCC(=O)c2ccc(Br)s2)cc1`, the outcome was inactive and the cell number change is 5.88%.
Consider `O=C(CCN1C(=O)c2ccccc2C1=O)Nc1ccc(F)cc1F`, for which the “lipid storage change, negative = inhibition” value was 12.5% (inactive) and the cell number change is 5.85%.
Regarding `Cc1ccc(NC(=O)c2c(O)c3ccccc3n(C)c2=O)nc1`, the “lipid storage change, negative = inhibition” value is 8.6% (inactive) and the cell number change is -15.8%.
For `O=C(CCCN1C(=O)/C(=C/c2ccccc2Cl)SC1=S)NCCCN1CCOCC1` the same measures were -10.8% (inactive) and 16.8%.
Consider `COc1ccccc1C(C)NC(=O)c1cc(=O)[nH]c2ccccc12` (stereo not drawn), for which the compound was called inactive and the cell number change stood at -5.13%.
For `O=CC1=C(N2CCOCC2)/C(=C\c2ccccc2)CC1`, the “lipid storage change, negative = inhibition” value was 6.77% (inactive) and the cell number change turned out to be 1.5%.
The like results for `COc1ccccc1NS(=O)(=O)c1ccc(C(=O)NCC(c2ccco2)N(C)C)cc1` (stereo not drawn) were, in that order, 12.6% (inactive) and -9.2%.
With `O=C(CCN1CCN(CCO)CC1)Nc1ccc(Br)cc1`, the “lipid storage change, negative = inhibition” value is -8.8% (inactive) and the cell number change was 0.964%.
For `CCN(CC)CCCN(C(=O)Cn1nnc(-c2ccc(OC)c(OC)c2)n1)C(C(=O)NC(C)(C)C)c1ccc(F)cc1` (stereo not drawn) the same measures were -9.11% (inactive) and -0.835%.
In the case of `Cc1cc(C)nc(NS(=O)(=O)c2ccc(NC(=O)Nc3ccccc3F)cc2)n1`, the “lipid storage change, negative = inhibition” value is -5.13% (inactive) and the cell number change came out at -10.1%.
On to `CC1(C(=O)NC2CCCCCC2)CCC(=O)N1Cc1ccc2c(c1)OCO2` (stereo not drawn), for which the “lipid storage change, negative = inhibition” value was -10.3% (inactive) and the cell number change was determined as -18.4%.
Consider `CC(=O)NC(Cc1cccc(C)c1)C(=O)NC1CCN(C(=O)NCc2ccccc2)CC1` (stereo not drawn), for which the “lipid storage change, negative = inhibition” value was -8.97% (inactive) and the cell number change was 5.24%.
Consider `C/C(=N\NC(=O)c1cccc(S(=O)(=O)N2CCOCC2)c1)c1ccc(OC(F)F)cc1`, for which the “lipid storage change, negative = inhibition” value was 24.9% (inactive) and the cell number change was 8.64%.
With `O=C(N/N=C/c1cccc([N+](=O)[O-])c1)c1ccc(Br)cc1`, the call was inactive and the cell number change worked out at 0.144%.
As for `COc1ccc(OC)c(N(CC(=O)NCCSC2CCCCC2)S(=O)(=O)c2ccccc2)c1`, the Potency was 14.6 µM (active) and the cell number change amounted to -18.5%.
`Cc1ccc2ncnc(Nc3cccc([N+](=O)[O-])c3)c2c1`: the Potency is 8.2 µM (active) and the cell number change was 12.6%.
In the case of `COc1cc(C(=O)Oc2ccc(C(=S)N3CCOCC3)cc2)cc(OC)c1OC`, the result was inactive and the cell number change turned out to be -0.493%.
`N#Cc1ccc2c(c1)nc1ccccn12`: the “lipid storage change, negative = inhibition” value is -3.29% (inactive) and the cell number change is 11.1%.
With `O=C(NCC1CC1)c1onc(CSc2nc3ccccc3[nH]2)c1C(=O)NCC1CC1`, the Potency is 11.6 µM (active) and the cell number change is -10.5%.
Take `Cc1ccsc1C(=O)NCCc1nnc2ccccn12`: the “lipid storage change, negative = inhibition” value is -1.6% (inactive) and the cell number change is 18.3%.
As for `CC(C)NC(=O)CN(C)S(=O)(=O)c1ccc(F)cc1`, the “lipid storage change, negative = inhibition” value was -5.26% (inactive) and the cell number change came to 0.117%.
As for `CCN(CC)C(=O)Oc1ccc(Cl)c2cccnc12`, the “lipid storage change, negative = inhibition” value is 4.69% (inactive) and the cell number change worked out at -13.1%.
The like results for `Cc1nc(=O)c(-c2ccccc2)c(C)n1-c1ccc(O)cc1` were, in that order, -123% (inactive) and 0.899%.
For the compound `O=S(=O)(NNC(=S)Nc1ccc(S(=O)(=O)Nc2ncccn2)cc1)c1ccc(Br)cc1`, the compound was classed as inactive and the cell number change turned out to be 4.32%.
As for `CC(Sc1nccn1C)C(=O)Nc1ccc(C(N)=O)cc1` (stereo not drawn), the cell number change turned out to be 24.6% and the lipid storage change, negative = inhibition is -16.1% [at 0.0737 µM] (inactive).
For `COc1ccccc1NS(=O)(=O)c1ccc(C(=O)NCC(c2ccccc2OC)N(C)C)cc1` (stereo not drawn) the same measures were 13% and -24.9% (inactive).
For `COC(=O)c1ccc(NS(=O)(=O)c2c(C)[nH]c(C)c2C(=O)N2CCCC2)cc1`, the call was inactive and the cell number change is -16.1%.

(Values after PubChem BioAssay AID2685 (National Center for Advancing Translational Sciences (NCATS), 2010).)
